Screening data from PubChem.
MCF10A rerep: A quantitative high throughput screen for small molecules that induce DNA re-replication in MCF 10a normal breast cells; MCF 10A DNA re-replication, Hoechst nuclear intensity, 48 h; Potency, µM (top dose mostly 46.1 µM), for the others: at the top dose activity, positive = re-replication, actives largely listed as activators; 350,000 tested, 2.9% active; note: potency is the fitted concentration of half-maximal effect; % of control where 0% means no effect; nearly all actives have a fitted effect of over 50% in size
SW480 rerep: A quantitative high throughput screen for small molecules that induce DNA re-replication in SW480 colon adenocarcinoma cells; SW480 DNA re-replication, Hoechst DNA content imaging, 48 h; AID 624297, 2012; 340,000 tested, 1.8% active; Potency, µM (series often up to 46.1 µM), inactives show at the highest dose re-replication activation, most hits filed as activators; note: potency is the fitted concentration of half-maximal effect; % of control where 0% means no effect; nearly all actives have a fitted effect of over 55% in size
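Per well, 250 cells were exposed to pinned compound for 48 hr. Nuclear DNA was visualised with Hoechst (40 min, 37 C) and total object intensity recorded by fluorescence scanning.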
Giardia killer: Small Molecules that selectively kill Giardia lamblia: qHTS; Giardia lamblia trophozoite viability; AID 540267, 2011; 340,000 tested, 0.15% active; activity change, % at 7.66 µM, hits read low; in the data active = activity change below about -80%; inconclusive = between about -30% and that limit;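 note: parasites exposed to compound for two days anaerobically before the ATP read; % is set by controls: 0 for no effect and ±100 for the full control effect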
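Viability, read as ATP luminescence: trophozoites at 100 cells/well, compound added, 48 hrs anaerobic at 37 deg C, then 15-30 min room-temperature development before reading.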
BCR signal inh: qHTS Assay to Find Inhibitors of Chronic Active B-Cell Receptor Signaling | ABC-DLBCL IkBa-CBG/CBR reporter, luminescence ratio, 4 h | Potency, µM (doses to about 46.1 µM), for inactives: at the highest dose activity change, negative = inhibition, hits mostly inhibitors | 340,000 tested, 0.05% active; active = well fitted inhibition curve with a large enough effect in the signal ratio, with a control signal flat, not every such curve was filed as active; inconclusive = small, poorly fitted or top-dose-only effect, or effect the other way, or a change in a side signal; the % refers to the signal ratio;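 note: potency is the fitted concentration of half-maximal effect; plate controls were basal doxycycline-induced cells for no effect and cells given 10 µM MG132 for full effect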
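TMD8 human ABC-DLBCL cells with doxycycline-inducible IκBα–green luciferase fusion and unfused red luciferase, in 0.5% FBS medium; compounds up to 46 uM, 4 h at 37C. Green/red luminescence ratio, filter-overlap corrected, fitted to concentration-response curves.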
Gal4-VP16 FLuc: VP16 counterscreen qHTS for inhibitors of ROR gamma transcriptional activity; Drosophila S2 Gal4-VP16 UAS-luciferase, luminescence, 20 h; Potency, µM (titrated, usually from 53.6 µM), for the others: top-dose activity, negative = inhibition, most hits filed as inhibitors; 310,000 tested, 3.5% active;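 note: Gal4-VP16 expression switched on by copper sulfate through the metallothionein promoter; potency is the fitted concentration of half-maximal effect; % is set by controls: 0 for no effect and ±100 for the full control effect; nearly all actives have a fitted effect of over 50% in size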
RORg inh: qHTS for inhibitors of ROR gamma transcriptional activity; Drosophila S2 Gal4-RORgamma UAS-luciferase reporter, 20 h; Potency, µM (doses to about 53.6 µM), for the others: top-dose activity change, negative = inhibition, usual class: inhibitors; 310,000 tested, 5.4% active; note: potency is the fitted concentration of half-maximal effect; % is set by controls: 0 for no effect and ±100 for the full control effect; nearly all actives have a fitted effect of over 60% in size
Target sequence (P51450 whole entry, looked up, the tested form may be a part): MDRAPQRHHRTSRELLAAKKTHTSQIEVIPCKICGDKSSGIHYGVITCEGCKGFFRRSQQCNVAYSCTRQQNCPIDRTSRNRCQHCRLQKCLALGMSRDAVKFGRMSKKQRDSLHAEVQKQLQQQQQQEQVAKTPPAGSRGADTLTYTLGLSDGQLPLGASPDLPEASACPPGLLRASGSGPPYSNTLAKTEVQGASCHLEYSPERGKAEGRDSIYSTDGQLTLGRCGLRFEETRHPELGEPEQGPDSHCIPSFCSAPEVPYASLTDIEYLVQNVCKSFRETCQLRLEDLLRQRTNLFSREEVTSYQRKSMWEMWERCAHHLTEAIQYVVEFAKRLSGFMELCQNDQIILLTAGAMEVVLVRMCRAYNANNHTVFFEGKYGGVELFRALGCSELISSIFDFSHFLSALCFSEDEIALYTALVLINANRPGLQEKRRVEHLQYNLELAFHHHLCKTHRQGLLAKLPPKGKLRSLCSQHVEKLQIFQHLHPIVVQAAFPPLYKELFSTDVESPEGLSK
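In this cell-based reporter format, copper sulfate (700 uM final) drives Gal4–ROR gamma fusion expression from a metallothionein promoter in Drosophila Schneider cells; compounds preincubated 1 hr, reporter read after 20 hr at ambient temperature.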
Starred values were filed as active, the others as inactive; ? = inconclusive; / = no result given; [ ] = another dose, or the depositor's remark. The list is not random: actives were taken first. Their share in the collection is about 8.3%. Unless noted, calls come from the whole dose curve; as a rule, active = well fitted curve in the direction sought with a large enough effect; inconclusive = small, poorly fitted or top-dose-only effect, or another doubt; inactive = no such curve, though single readings can be large; an effect the other way counts as inactive or inconclusive.

SMILES | MCF10A rerep | SW480 rerep | Giardia killer | BCR signal inh | Gal4-VP16 FLuc | RORg inh
Cc1nn(Cc2ccccc2Cl)c(C)c1NC(=O)c1cc(-c2ccc(F)cc2)on1 | 4.1µM* | -4% | -5 | -4% | ? | 18%
Cc1ccc(NC(=O)CCCc2nc3ccccc3s2)c(O)c1 | ? | 2% | -12 | ? | 6% | 18%
COc1ccc(NC(=O)COC(=O)CCCC2=NS(=O)(=O)c3ccccc3N2)cc1Cl | 5% | -11% | -5 | ? | 0% | 0%
CC1CC(C)CN(C(=O)c2cccc(N3C(=O)c4ccccc4C3=O)c2)C1 (centres undefined) | -9% | -8% | -10 | -3% | / | /
CC(=O)Nc1nnc(-c2c(-c3ccccc3Cl)noc2C)o1 | -35% | -2% | 9 | -13% | 18µM* | 5µM*
O=C(N/N=C/C=C\c1ccco1)c1cccs1 | ? | 8% | 15 | -24% | ? | ?
CC1(c2nnc(-c3ccccc3)o2)CC(c2ccc(Cl)cc2)=NO1 (centres undefined) | 27% | -3% | 17 | 0% | -2% | 15%
O=C(CSc1nc2ccccc2c(=O)n1-c1ccccc1)N/N=C/C=C/c1ccccc1[N+](=O)[O-] | 4.6µM* | 14% | ? | ? | 8% | 11%
CCN(CC)CCNc1ncnc2c1sc1nc(N3CCCC3)c3c(c12)CC(C)(C)OC3 | 21µM* | 14% | 11 | ? | ? | 11µM*
CCc1cccc(C)c1NC(=S)NCC(c1cccnc1)N(C)C (centres undefined) | -3% | 1% | 24 | 1% | 9% | -27%
CSCCC(NC(=O)c1ccccc1Cl)C(=O)NNC(=O)c1ccncc1 (centres undefined) | -4% | -52% | 7 | 2% | / | /
O=C(NCC(c1cccs1)N1CCOCC1)c1ccc(Cl)nc1 (centres undefined) | 18µM* | ? | -23 | 4% | / | /
CN(C)S(=O)(=O)c1cccc(C(=O)NC(=S)N(CCC#N)Cc2cccnc2)c1 | 0% | -7% | 3 | -7% | -25%[10 µM] | 2µM*
COc1ccc(CN(C)C(=O)c2[nH]c(C)c(C(C)=O)c2C)c(OC)c1OC | 10% | 2% | -2 | 3% | 4% | 23%
COc1cc(CNC2CCCC2)cc(Cl)c1OCc1ccccc1Cl | 16µM* | ? | 8 | ? | -20% | -35%
CC(=O)Nc1ccc(C=NNc2ccc([N+](=O)[O-])cn2)cc1 | 10% | 0% | -9 | / | / | /
CCNc1nc(NCC)nc(N/N=C(\C)c2ccc(OC)cc2)n1 | 12% | -3% | -5 | ? | ? | 7.1µM*
CCOC(=O)c1ccc(N2C(=O)C(CC(=O)NC)N(CCc3ccc(OC)c(OC)c3)C2=S)cc1 (centres undefined) | 21µM* | 7%[1.84 µM] | 1 | ? | ? | ?
O=C(CSc1nc2ccccc2c(=O)n1-c1ccc(Cl)cc1)N/N=C/C=C/c1ccccc1[N+](=O)[O-] | ? | ? | 0 | ? | 11% | -3%
CCN(CC)c1ccc(NC(=S)NC(=O)c2cccs2)cc1 | ? | -1% | 5 | ? | 5µM* | 3.2µM*
CCCN1C(=O)c2ccccc2NC1c1cc(OC)c(OC)c(OC)c1 (centres undefined) | 4% | 1% | 1 | -2% | -5% | ?
COc1cc(/C=C/C(=O)O)cc(S(=O)(=O)N2CCN(S(=O)(=O)c3ccc(Cl)cc3)CC2)c1OC | ? | -1% | -4 | -5% | -9% | 20%
O=Nc1ccc(O)c2ncccc12 | 13% | ? | -26 | ? | 5.6µM* | 1.6µM*
COc1ccccc1NC(=O)c1nnn(CC(=O)Nc2cccc(SC)c2)c1N | 7% | -6% | -4 | ? | ? | 6.3µM*
CC(C)CN(C(=O)C1CCCC1)C1CCS(=O)(=O)C1 (centres undefined) | 1% | -12% | 5 | 28% | / | /
SMILES | MCF10A rerep | SW480 rerep | Giardia killer | BCR signal inh | Gal4-VP16 FLuc | RORg inh
CS(=O)(=O)N1CCN(C(=O)Cc2ccc(Br)cc2)CC1 | 6% | -7% | 9 | 3% | -3% | 4%[1.91 µM]
COc1ccc2nc(SCC(=O)NCC3CCCO3)c(C#N)cc2c1 (centres undefined) | 23µM* | -4% | 22 | -9% | 7% | -32%
CCOC(=O)C1=C(O)c2ccccc2C(=O)/C1=C\c1ccc(CC)cc1 | 8.2µM* | 6.5µM* | -8 | ? | -1%[0.365 µM] | 4.5µM*
O=C(Nn1c(C2CCCCC2)nc2ccccc2c1=O)c1ccc(Cl)c([N+](=O)[O-])c1 | 7.3µM* | 4% | -12 | ? | ? | ?
O=C(Cc1ccccc1)NCC1COc2ccccc2O1 (centres undefined) | 1% | -2% | -11 | / | / | /
O=C(Nc1nc2ccccc2[nH]1)NC1CCCCC1 | 4% | 16% | 7 | ? | ? | 11µM*
CCOC(=O)c1sc(NC(=O)c2ccc(S(=O)(=O)N3CCCCC3)cc2)nc1-c1ccccc1 | -6% | -3% | 6 | -4% | -8% | ?
O=C(COC(=O)C1CC2CCCC(C1)C2=O)Nc1cccc(F)c1 (centres undefined) | -4% | -3% | 1 | 2% | / | /
CC(C)(C)n1nc2c(c1NC(=O)COc1ccc(F)cc1)CS(=O)(=O)C2 | 1% | 12% | -9 | -3% | -3% | 2%
CCn1nc(-c2ccccc2C)nc2c(=O)n(C)c(=O)nc1-2 | / | / | -93* | / | / | /
Cc1ccc(S(=O)(=O)n2nc(C)c(S(=O)(=O)N3CCC(C)CC3)c2C)cc1 | / | / | / | 3% | / | /
CSc1ccc(CN(C)Cc2cc(=O)oc3c(C)c(C)ccc23)cc1 | ? | -5% | -2 | 1% | ? | 9%
CC1=C/C(=N\NC(=O)c2cccs2)CC(C)(C)C1 | -5% | 10% | -23 | 5% | 11µM* | 6.3µM*
Cc1ccc(C(=O)NC2CCCc3c2cnn3-c2ccc(F)cc2F)cn1 (centres undefined) | / | / | / | 4% | 2.8µM* | ?
Cn1c(=O)c2c(nc(Cl)n2CCOc2ccccc2)n(C)c1=O | 4% | 9.2µM* | 25 | 0% | ? | ?
O=C1Nc2ccc(Br)cc2C12OCCO2 | 189% | 88% | -8 | / | / | /
COc1ccc(N2C(=O)/C(=C/c3cccs3)NC2=S)cc1 | 8% | 2% | 11 | -12% | ? | 10µM*
